Experiment [1] in a line: inhibitors of TNFa-induced NFkB p65 translocation, primary screen, imaging, HUVEC, MLSMR starter and 10KST1 sets (AID 438;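 active means inhibition above 20% together with a positive visual image hit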;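 further: compound added about 3h40 before a 20 min TNFalpha stimulation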;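 on inhibition: signal is the nuclear over cytoplasmic p65 intensity ratio per well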). Conditions: HUVEC TNFa-induced p65 nuclear translocation; cell count: measured here: nuclei count (cytotoxicity indicator), at 2.08 µM unless noted; inhibition: at 2 µM, stronger effect = higher value unless noted.
The nature of experiment [2]: inhibitors of mutant huntingtin aggregation, primary screen, imaging, exon1htt(103Q)mCFP cells, high-content imaging (AID 483;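 active means visual image review flags a hit and inhibition of aggregation exceeds 20%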;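 further: compound exposure lasted 3 days before fixation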;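 on nuclei count: percent of the per-plate median nuclei count of sample wells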). The note with it: exon1htt(103Q)mCFP cell line, aggregate imaging, at 2 µM; inhibition of aggregation: stronger effect = higher value; nuclei count: measured here: cell count, toxicity.
The nature of experiment [3]: inhibitors of E-selectin induction by TNFa, primary screen, imaging, HUVEC, immunofluorescence, MLSMR starter and 10KST1 sets (AID 487;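 active means visually confirmed hit in the image check and inhibition above 20%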;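 on inhibition: signal is fraction of cell area covered by stained E-selectin grains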;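 on nuclei count: 100% = median nuclei count of all wells on the same plate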). The note with it: HUVEC TNFalpha-induced E-selectin immunofluorescence imaging, at 2 µM; inhibition: stronger effect = higher value; nuclei count: measured here: cell number, toxicity.
Experiment [4] is described as follows: DUSP6 inhibitors restoring Erk phosphorylation by chemical complementation, primary imaging in DUSP6-transfected HeLa (AID 609;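 active means compounds giving at least 50% inhibition in the cell-based MKP-3 phosphatase rescue imaging test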;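 on inhibition: phospho-Erk level distribution per well compared with pooled transfected vehicle control wells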). Conditions: HeLa MKP-3 transfected, phospho-Erk imaging KS statistic, at 10 µM.
The target in experiment [5] is Dual specificity protein phosphatase 6 (Homo sapiens) (UniProt Q16828). The experiment is described as above. The note with it: HeLa MKP-3 transfected, phospho-Erk imaging KS statistic, at 10 µM, stronger effect = higher value.
Dual specificity protein phosphatase 6 (Homo sapiens), sequence (Q16828 whole entry, looked up): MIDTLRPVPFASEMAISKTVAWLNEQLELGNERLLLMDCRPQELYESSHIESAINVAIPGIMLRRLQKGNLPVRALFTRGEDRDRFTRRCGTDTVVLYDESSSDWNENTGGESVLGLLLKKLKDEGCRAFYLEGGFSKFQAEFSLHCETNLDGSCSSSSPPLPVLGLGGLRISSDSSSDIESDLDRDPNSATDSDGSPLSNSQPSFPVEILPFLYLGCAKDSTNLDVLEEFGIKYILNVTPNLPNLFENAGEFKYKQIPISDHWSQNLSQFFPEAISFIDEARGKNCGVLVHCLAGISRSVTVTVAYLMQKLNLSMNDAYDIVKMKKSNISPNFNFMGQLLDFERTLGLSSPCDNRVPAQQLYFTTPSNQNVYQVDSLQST
Experiment [6] addresses Voltage-gated potassium channel subunit beta-2 (Rattus norvegicus) (UniProt P62483). The experiment is described as follows: KvBeta enzyme negative modulators, primary screen, biochemical, NADPH fluorescence (AID 622;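 active means fluorescence slope higher than the sample average by over 3 SD, cut at about -0.22 in these data, passing the limit was not always enough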;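 further: slope of raw intensity against log time taken from 70 to 1610 s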). The note with it: recombinant KvBeta, 4-cyanobenzaldehyde reduction, at 10 µM, stronger effect = higher value.
Experiment [7] shares this target. Description: KvBeta positive modulators, primary screen, biochemical, NADPH fluorescence (AID 623;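 active means NADPH fluorescence slope more negative than the mean of all samples by about 3 SD, 99.7% confidence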;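 further: fluorescence intensity change per second fitted from 20 to 320 s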). Conditions: Recombinant KvBeta, NADPH fluorescence decrease slope, 10 min; at 10 µM; stronger effect = lower value.
Experiment [8] deals with Alpha-2C adrenergic receptor (Homo sapiens) (UniProt P18825). Description: modulators of alpha2C/GIRK thallium flux, primary screen, cell-based, HEK293 alpha2C/GIRK1/2 (AID 624;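 active means fluorescence slope after compound addition differing from the mean of all screened samples at 99.7% confidence, in either direction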;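 further: slope of fluorescence ratio to pre-addition baseline per second over 15 to 24 s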). The note with it: thallium flux BTC fluorescence, at 10 µM, actives lie on both sides.
Alpha-2C adrenergic receptor (Homo sapiens), sequence (P18825 whole entry, looked up): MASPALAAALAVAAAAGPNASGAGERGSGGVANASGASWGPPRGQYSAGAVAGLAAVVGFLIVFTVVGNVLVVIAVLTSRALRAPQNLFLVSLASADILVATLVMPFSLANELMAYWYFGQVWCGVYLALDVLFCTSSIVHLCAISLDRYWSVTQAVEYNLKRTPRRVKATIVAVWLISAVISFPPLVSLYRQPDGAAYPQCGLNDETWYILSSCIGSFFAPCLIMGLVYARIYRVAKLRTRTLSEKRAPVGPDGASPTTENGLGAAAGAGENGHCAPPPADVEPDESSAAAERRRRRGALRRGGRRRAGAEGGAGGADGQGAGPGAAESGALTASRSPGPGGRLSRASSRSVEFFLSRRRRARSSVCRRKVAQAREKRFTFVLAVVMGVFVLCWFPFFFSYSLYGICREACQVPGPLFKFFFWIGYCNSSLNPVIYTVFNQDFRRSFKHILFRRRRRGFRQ
Experiment [9] is described as follows: inhibitors of Chlamydomonas gravitaxis, primary screen, whole organism, Chlamydomonas reinhardtii, WT vs cilia-less mutant, absorbance, 96-well (AID 463189).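 Further: 0% = wild type cc124 cells in DMSO and 100% = ciliumless bld1 mutant cells.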 The note with it: OD600 absorbance, 2 days, at 10 µM, stronger effect = higher value.
The nature of experiment [10]: inhibitors of Sendai virus-induced IRF3 signaling, primary screen, TLR/RLR signaling modifier project, cell-based, Sendai virus stimulus, luciferase, 10K MLSCN set (AID 602276;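 active means inhibition at or above 50% at 10 µM; inactive means inhibition below 50%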;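 further: firefly luciferase from ISG56 promoter only with Renilla not read in this screen; 0% = Sendai virus plus DMSO and 100% = medium plus DMSO without virus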). Conditions: HEK293 RL24 IRF3 luciferase reporter, at 10 µM, stronger effect = higher value.
A short description of experiment [11]: inhibitors of poly I:C-induced TLR3 signaling, primary screen, cell-based, poly I:C stimulus, luciferase, 10K MLSCN set (AID 602277;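 active means inhibition of the reporter signal at or above 50%; inactive means inhibition below 50%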). Conditions: HEK293-TLR3 RL24 IRF3 luciferase reporter, at 10 µM, stronger effect = higher value. (In general: A reporter such as luciferase makes a cellular process visible.)
The nature of experiment [12]: inhibitors of larval lipid processing in zebrafish, primary screen, whole organism, PED6 fluorescence, gall bladder and intestine (AID 686;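 active means a full or partial loss of lipid-probe fluorescence in the fish gall bladder, intestine or both, judged by eye; inactive means no fluorescence loss, or compound toxic to the fish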;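 further: larvae 5 to 7 days old with five fish per well; signal comes from phospholipase A2 cleavage of quenched PED6 carried via bile; overnight exposure to compound and PED6 before scoring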). The note with it: Zebrafish larvae PED6 lipid processing, fluorescence scoring.
Experiment [13] concerns the target Muscarinic acetylcholine receptor M4 (Homo sapiens) (UniProt P08173). The experiment is described as follows: compounds altering M4/GIRK thallium flux, either direction, primary screen, M4 allosteric agonist project, cell-based, HEK293 M4/GIRK, BTC-AM (AID 625;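 active means fluorescence slope after compound addition differing from the mean of all tested samples at 99.7% confidence, mostly higher but some lower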;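 further: thallium influx through GIRK channels coupled to M4 in HEK293 cells with BTC-AM dye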). The note with it: at 10 µM, actives lie on both sides.
Where [14] appears, read: measured here: cell density z-score.
Setting [15] is: measured here: nuclear c-Myc green intensity z-score.
Setting [16] is: measured here: nuclear pErk red intensity z-score, stronger effect = higher value.

Each structure is given as a SMILES string. Where “and” joins values, the source holds several entries; their conditions need not be identical. Identical values can stand only once. Calls of active or inactive are those of the source.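 How the source made its calls, unless noted: active means inhibition at or above 50% relative to wild type and mutant plate controls; inactive means inhibition below 50%.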

Voltage-gated potassium channel subunit beta-2 (Rattus norvegicus), sequence (P62483 whole entry, looked up): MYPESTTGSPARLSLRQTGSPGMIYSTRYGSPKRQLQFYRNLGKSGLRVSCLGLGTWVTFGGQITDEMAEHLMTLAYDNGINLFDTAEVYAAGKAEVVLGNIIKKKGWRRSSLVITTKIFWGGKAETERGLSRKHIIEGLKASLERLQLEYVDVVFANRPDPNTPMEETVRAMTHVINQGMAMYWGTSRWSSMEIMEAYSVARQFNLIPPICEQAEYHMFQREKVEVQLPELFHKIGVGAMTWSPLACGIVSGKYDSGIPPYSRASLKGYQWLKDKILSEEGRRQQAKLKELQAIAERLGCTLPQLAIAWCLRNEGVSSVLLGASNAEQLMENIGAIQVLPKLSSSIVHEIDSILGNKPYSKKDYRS
Muscarinic acetylcholine receptor M4 (Homo sapiens), sequence (P08173 whole entry, looked up): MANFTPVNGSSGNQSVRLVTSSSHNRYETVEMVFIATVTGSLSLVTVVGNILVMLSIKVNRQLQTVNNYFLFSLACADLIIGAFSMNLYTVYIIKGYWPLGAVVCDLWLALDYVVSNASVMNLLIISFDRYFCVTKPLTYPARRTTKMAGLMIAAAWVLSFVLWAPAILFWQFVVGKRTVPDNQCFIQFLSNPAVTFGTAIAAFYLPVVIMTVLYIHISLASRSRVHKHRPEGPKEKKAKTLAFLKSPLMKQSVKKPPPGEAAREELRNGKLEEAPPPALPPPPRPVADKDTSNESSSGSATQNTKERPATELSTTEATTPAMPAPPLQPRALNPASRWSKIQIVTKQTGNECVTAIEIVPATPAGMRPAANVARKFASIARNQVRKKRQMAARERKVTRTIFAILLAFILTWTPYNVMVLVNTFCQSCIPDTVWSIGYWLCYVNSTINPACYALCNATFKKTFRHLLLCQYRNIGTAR

Take `CC(C)[C@@]1(NC(=O)[C@@H]2C=C3c4cccc5[nH]cc(c45)C[C@H]3N(C)C2)O[C@@]2(O)[C@@H]3CCCN3C(=O)[C@H](Cc3ccccc3)N2C1=O`: the cell count in experiment [1] amounted to 584. For the same molecule, the inhibition (as a rule, the change of the read-out against control, counted positive when it falls) in [1] was -0.4% (inactive); in experiment [3], -22.9% (inactive); in experiment [5], 10.2% (inactive); in experiment [9], 1.14% (inactive) and 21.5% (inactive); in [10], 22% (inactive); in experiment [11], 13.1% (inactive). Moreover, in experiment [2], the inhibition of aggregation was 7.1% (inactive). Besides, the nuclei count in experiment [2] came to 99.7%; in experiment [3], 114%. The figures for the z-score in experiment [4] (setting [14]), in experiment [4] (setting [15]) and in experiment [4] (setting [16]) were 0.234, 0.806 and -0.53, respectively. Further, the fluorescence slope in [6] is -0.477 (inactive). Besides, the NADPH fluorescence slope in experiment [7] is -1e-05 (inactive). For the same molecule, the slope in experiment [8] was 0.00405 (inactive).

Regarding `CCC(COC(=O)c1cc(OC)c(OC)c(OC)c1)(c1ccccc1)N(C)C` (stereo not given), the cell count in experiment [1] is 445. In addition, the inhibition in experiment [1] is -6.3% (inactive); in [3], -6.1% (inactive); in [5] it was 3.45% (inactive); in experiment [9], -3.48% (inactive); in experiment [10], 1.96% (inactive); in [11], 35% (inactive). In addition, the inhibition of aggregation in experiment [2] was 12.7% (inactive). For the same molecule, the nuclei count in [2] and in experiment [3] was 92.2% in each case. In addition, the z-score in experiment [4] (setting [14]) was -0.162; in experiment [4] (setting [15]), 0.437; in [4] (setting [16]), -0.404. Also, the fluorescence slope in [6] was -0.498 (inactive). For the same molecule, the NADPH fluorescence slope in experiment [7] is -7.2e-05 (inactive). For the same molecule, in experiment [8], the slope was 0.00446 (inactive). The outcome in experiment [12] was inactive.

With `Cc1ccc(-n2c(O)c(C=NCCN3CCOCC3)c(=O)[nH]c2=O)cc1`, the cell count in experiment [1] worked out at 536. Also, the inhibition was -3.4% (inactive) in experiment [1]; -76.6% (inactive) in experiment [3]; 6.04% (inactive) in experiment [5]; -5.09% (inactive) in experiment [9]; 15.1% (inactive) in experiment [10]; 25% (inactive) in experiment [11]. Also, the inhibition of aggregation in experiment [2] is -17.4% (inactive). Besides, the nuclei count in experiment [2] is 117%; in experiment [3], 147%. Also, the z-score in experiment [4] (setting [14]) is -0.809; in [4] (setting [15]) it was -1.16; in experiment [4] (setting [16]), 1.01. In experiment [6], the fluorescence slope is -0.418 (inactive). The NADPH fluorescence slope in experiment [7] was -4.9e-05 (inactive). The slope in [8] is 0.00555 (inactive). In experiment [12], the call was inactive.

Molecule `O=c1[nH]c(=O)n(-c2cccc3ccccc23)c(O)c1C=NCCCn1ccnc1` displayed a cell count in [1] of 430. For the same molecule, the inhibition in experiment [1] was 2.6% (inactive); in experiment [3], -19% (inactive); in [5] it was -5.95% (inactive); in experiment [9] it was -5.53% (inactive); in experiment [10], 19% (inactive); in experiment [11] it was 17.8% (inactive). Further, the inhibition of aggregation in experiment [2] was -2.6% (inactive). Further, the nuclei count in [2] is 113%; in experiment [3] it was 71.8%. In addition, the z-score in experiment [4] (setting [14]) is 0.0574; in experiment [4] (setting [15]), -0.666; in experiment [4] (setting [16]), -0.681. Further, the fluorescence slope in experiment [6] is -0.411 (inactive); in [13] it was 0.00656 (inactive). Moreover, in experiment [7], the NADPH fluorescence slope is -2.1e-05 (inactive). Besides, the slope in [8] is 0.00458 (inactive). For the same molecule, the outcome in experiment [12] was inactive.

`CN(C)[C@@H]1C(=O)C(C(N)=O)=C(O)[C@@]2(O)C(=O)C3=C(O)c4c(O)cccc4[C@@](C)(O)[C@H]3C[C@@H]12` came in with a cell count in [1] of 668. In addition, the inhibition is 5.4% (inactive) in experiment [1]; -85.3% (inactive) in [3]; 21.2% (inactive) in experiment [5]; 22.3% (inactive) in experiment [9]; 10.4% (inactive) in [10]; 33.9% (inactive) in experiment [11]. Besides, in experiment [2], the inhibition of aggregation is 72.1% (active). Moreover, the results for the nuclei count in experiment [2] and in experiment [3] were 99.1% and 113%, respectively. For the same molecule, the z-score in [4] (setting [14]) was -0.618; in [4] (setting [15]) it was -0.0358; in experiment [4] (setting [16]), -1.49. The fluorescence slope in [6] is -0.433 (inactive). Moreover, in experiment [7], the NADPH fluorescence slope is -5.8e-05 (inactive). For the same molecule, the slope in experiment [8] was 0.00553 (inactive). For the same molecule, the call in experiment [12] was inactive.
